Test results published in PubChem BioAssay (NCATS).
Values joined by “and” are separate entries in the source; they are usually repeats but may differ in a detail not shown here. Equal entries are not always repeated. Records with an inconclusive call do not appear. Entries that show only a call come without a potency. A number with no mark means an inactive call. Active and inactive are the calls of the source. Calls follow the shape of the dose curve; as a rule, active = well fitted curve in the direction sought with a large enough effect; inconclusive = small, poorly fitted or top-dose-only effect, or another doubt; inactive = no such curve, though single readings can be large; an effect the other way counts as inactive or inconclusive.

How the values were obtained:
W2 = assay: qHTS profiling for inhibitors of Plasmodium falciparum proliferation (AID 504749); also: nearly all actives have a fitted effect of over 60% in size; also: potency is read from the fitted curve at half-maximal effect; conditions: P. falciparum in erythrocytes, SYBR Green DNA, 72 h; series mostly up to 28.7 µM
In short: (§1)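 Infected RBCs, 0.3% parasitemia/2.5% Hct final; cpd 72 h, 37 C, 5% CO2; lysis buffer with saponin/triton/SYBR Green I, o/n RT dark; FI 485/535; norm. to artemisinin (0.29 uM) and DMSO.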

CRL-7250 [1] = assay: Cytotoxic Profiling of Annotated Libraries Using Quantitative High-Throughput Screening (AID 1296008); conditions: Five cell lines viability, CellTiter-Glo ATP luminescence, 48-72 h; max response: stronger effect = lower value; also: nearly all actives have a fitted effect of over 60% in size; also: potency is read from the fitted curve at half-maximal effect
In short: (§2)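 Cytotoxicity was measured as CellTiter-Glo ATP luminescence, read after 10 min at room temperature. Compound treatment of the cells lasted 48 or 72 hr at 37 degrees Celsius in a qHTS format.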

HEK293 = assay: as above; conditions: Five cell lines viability, CellTiter-Glo ATP luminescence, 48-72 h; max response: stronger effect = lower value
In short: as §2

KB-3-1 = assay: as above; conditions: Five cell lines viability, CellTiter-Glo ATP luminescence, 48-72 h; max response: stronger effect = lower value
In short: as §2

NIH3T3 [2] = assay: as above; conditions: Five cell lines viability, CellTiter-Glo ATP luminescence, 48-72 h; max response: stronger effect = lower value
In short: as §2

MCC-13 = assay: qHTS assay to identify novel small-molecules to repurpose for Merkel cell carcinoma treatment (AID 1296009); conditions: MCC and control cell lines, CellTiter-Glo viability, 72 h; series mostly up to 46 µM; also: nearly all actives have a fitted effect of over 60% in size
In short: (§3)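 72 hr, 37 degree celsius; NPC 8-pt / MIPE 11-pt dose response; compound pinned in DMSO; CellTiter-Glo, 10 min RT, luminescence; normalized to no-cell and DMSO controls.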

MCC-26 = assay: as above; conditions: MCC and control cell lines, CellTiter-Glo viability, 72 h; series mostly up to 46 µM
In short: as §3

MKL-1 = assay: as above; conditions: MCC and control cell lines, CellTiter-Glo viability, 72 h; series mostly up to 46 µM
In short: as §3

MKL-2 = assay: as above; conditions: MCC and control cell lines, CellTiter-Glo viability, 72 h; series mostly up to 46 µM
In short: as §3

NIH3T3 [3] = assay: as above; conditions: MCC and control cell lines, CellTiter-Glo viability, 72 h; at 44.8 µM (top of the series) unless noted
In short: as §3

UISO = assay: as above; conditions: MCC and control cell lines, CellTiter-Glo viability, 72 h; series mostly up to 46 µM
In short: as §3

WaGa = assay: as above; conditions: MCC and control cell lines, CellTiter-Glo viability, 72 h; series mostly up to 46 µM
In short: as §3

C33A = assay: Primary qHTS to identify gynecologic anti-cancer compounds using libraries of approved drugs and bioactive compounds (AID 1345084); conditions: Gynecologic cancer cell panel viability, ATPlite luminescence, 48 h; series mostly up to 57.5 µM; also: nearly all actives have a fitted effect of over 55% in size
In short: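 In this quantitative HTS, cell killing is estimated from loss of ATP-dependent luciferase light. Cells see five compound concentrations over a 48 h exposure.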

HaCat [4] = assay: Cytotoxic Profiling of Annotated Libraries Using Quantitative High-Throughput Screening (AID 1296008); conditions: Five cell lines viability, CellTiter-Glo ATP luminescence, 48-72 h; max response: stronger effect = lower value; also: nearly all actives have a fitted effect of over 60% in size; also: potency is read from the fitted curve at half-maximal effect
In short: as §2

TAB109 = assay: qHTS profiling for inhibitors of Plasmodium falciparum proliferation (AID 504749); also: nearly all actives have a fitted effect of over 60% in size; also: potency is read from the fitted curve at half-maximal effect; conditions: P. falciparum in erythrocytes, SYBR Green DNA, 72 h; series mostly up to 28.7 µM
In short: as §1

TAB113 = assay: as above; conditions: P. falciparum in erythrocytes, SYBR Green DNA, 72 h; series mostly up to 28.7 µM
In short: as §1

TAB165 = assay: as above; conditions: P. falciparum in erythrocytes, SYBR Green DNA, 72 h; series mostly up to 28.7 µM
In short: as §1

HACAT [5] = assay: qHTS assay to identify novel small-molecules to repurpose for Merkel cell carcinoma treatment (AID 1296009); conditions: MCC and control cell lines, CellTiter-Glo viability, 72 h; at 44.8 µM (top of the series) unless noted; also: nearly all actives have a fitted effect of over 60% in size
In short: as §3

HEK293T = assay: as above; conditions: MCC and control cell lines, CellTiter-Glo viability, 72 h; at 44.8 µM (top of the series)
In short: as §3

CRL-7250 [6] = assay: as above; conditions: MCC and control cell lines, CellTiter-Glo viability, 72 h; series mostly up to 44.8 µM
In short: as §3

CCCN1CCC[C@@H]2Cc3[nH]ncc3C[C@H]21
Potency (W2): inactive | max response (CRL-7250 [1]): 4.64% | max response (HEK293): -0.855% | max response (KB-3-1): -4.95% | outcome (NIH3T3 [2]): inactive | Potency (MCC-13): inactive | Potency (MCC-26): inactive | Potency (MKL-1): inactive | Potency (MKL-2): inactive | outcome (NIH3T3 [3]): inactive | Potency (UISO): inactive | Potency (WaGa): inactive | Potency (C33A): inactive

C[C@]12CC[C@H]3[C@@H](CCC4=CC(=O)CC[C@@H]43)[C@@H]1CC[C@@H]2OC(=O)CCc1ccccc1
max response (CRL-7250 [1]): -4.34% | Potency (HEK293): 23.7 µM (active) | max response (HaCat [4]): 1.58% | max response (NIH3T3 [2]): -2.8% | Potency (MCC-13): inactive | Potency (MCC-26): inactive | Potency (MKL-1): inactive | Potency (MKL-2): inactive | Potency (UISO): inactive | Potency (WaGa): inactive | Potency (C33A): inactive

NCC1(CC(=O)O)CCCCC1
Potency (TAB109): inactive | Potency (TAB113): inactive | Potency (TAB165): inactive | Potency (W2): inactive | max response (CRL-7250 [1]): -5.5% and -5.6% | outcome (HaCat [4]): inactive | max response (KB-3-1): -11.6% and 17.1% | max response (NIH3T3 [2]): -2.27% and -4.04% | outcome (HACAT [5]): inactive | outcome (HEK293T): inactive | Potency (MCC-13): inactive | Potency (MCC-26): inactive | Potency (MKL-1): inactive | Potency (MKL-2): inactive | Potency (UISO): inactive | Potency (WaGa): inactive | Potency (C33A): inactive

Cc1cccc(C)c1NC(=O)CN1CCCC1=O
max response (CRL-7250 [1]): 0.285% and 2.07% | max response (HaCat [4]): 3.48% and 0.767% | max response (KB-3-1): -16.8% and -6.89% | max response (NIH3T3 [2]): 1.47% and -1.95% | outcome (HEK293T): inactive | Potency (MCC-13): inactive | Potency (MKL-1): inactive | Potency (MKL-2): inactive | Potency (UISO): inactive | Potency (WaGa): inactive | Potency (C33A): inactive

CCCC1CCCCN1 (stereo not drawn)
Potency (TAB109): inactive | Potency (TAB113): inactive | Potency (TAB165): inactive | Potency (W2): inactive | max response (CRL-7250 [1]): -4.9% | outcome (HaCat [4]): inactive | max response (KB-3-1): -0.9% | outcome (NIH3T3 [2]): inactive | outcome (HACAT [5]): inactive | Potency (MCC-13): inactive | Potency (MCC-26): inactive | Potency (MKL-1): inactive | Potency (MKL-2): inactive | outcome (NIH3T3 [3]): inactive | Potency (UISO): inactive | Potency (WaGa): inactive | Potency (C33A): inactive

CC[C@@H](CO)NC(=O)[C@@H]1C=C2c3cccc4[nH]cc(c34)C[C@H]2N(C)C1
Potency (TAB109): inactive | Potency (TAB113): inactive | Potency (TAB165): inactive | Potency (W2): inactive | max response (CRL-7250 [1]): -1.45% | max response (HEK293): -3.34% | max response (HaCat [4]): -5.68% | max response (KB-3-1): 37.2% | max response (NIH3T3 [2]): -3.83% | Potency (MCC-13): inactive | Potency (MCC-26): inactive | Potency (MKL-1): inactive | Potency (MKL-2): inactive | Potency (UISO): inactive | Potency (WaGa): inactive | Potency (C33A): inactive

C#CCOC(C(=O)OCCN(C)C)(c1ccccc1)c1ccccc1
Potency (TAB113): inactive | Potency (TAB165): inactive | max response (CRL-7250 [1]): -6.32% | outcome (HaCat [4]): inactive | max response (KB-3-1): -0.159% | outcome (NIH3T3 [2]): inactive | outcome (HACAT [5]): inactive | Potency (MCC-13): inactive | Potency (MKL-1): inactive | Potency (MKL-2): inactive | outcome (NIH3T3 [3]): inactive | Potency (UISO): inactive | Potency (WaGa): inactive | Potency (C33A): inactive

CC1=C2C[C@@H]3[C@@H](CC=C4C[C@@H](O)CC[C@@]43C)[C@@H]2CC[C@]12O[C@H]1C[C@H](C)CN[C@H]1[C@H]2C
max response (CRL-7250 [1]): 4.78% | outcome (HaCat [4]): inactive | max response (KB-3-1): 6.86% | max response (NIH3T3 [2]): 0.588% | outcome (HACAT [5]): inactive | Potency (MCC-13): inactive | Potency (MKL-1): inactive | Potency (MKL-2): inactive | Potency (UISO): inactive | Potency (WaGa): inactive

CC(C)(N)Cc1ccc(Cl)cc1
Potency (TAB109): inactive | Potency (TAB113): inactive | Potency (TAB165): inactive | max response (CRL-7250 [1]): 0.791% | outcome (HaCat [4]): inactive | max response (KB-3-1): -1.79% | outcome (NIH3T3 [2]): inactive | outcome (HACAT [5]): inactive | Potency (MCC-13): inactive | Potency (MKL-1): inactive | Potency (MKL-2): inactive | outcome (NIH3T3 [3]): inactive | Potency (UISO): inactive | Potency (WaGa): inactive | Potency (C33A): inactive

CCC1(C2=NCCN2)Cc2ccccc2O1 (stereo not drawn)
Potency (TAB165): 11.2 µM (active) | Potency (W2): 3.79 µM (active) | max response (CRL-7250 [1]): -2.42% | max response (HEK293): 2.14% | max response (NIH3T3 [2]): -1.86% | Potency (MCC-13): inactive | Potency (MKL-1): inactive | Potency (MKL-2): inactive | Potency (UISO): inactive | Potency (WaGa): inactive | Potency (C33A): inactive

CNC(=O)c1ccc(N2C(=S)N(c3ccc(C#N)c(C(F)(F)F)c3)C(=O)C23CCC3)cc1F
outcome (CRL-7250 [1]): inactive | outcome (HaCat [4]): inactive | max response (KB-3-1): 0.285% and 2.98% | max response (NIH3T3 [2]): 3.77% and -4.83% | outcome (CRL-7250 [6]): inactive | outcome (HACAT [5]): inactive | outcome (HEK293T): inactive | Potency (MCC-13): inactive | Potency (MCC-26): inactive | Potency (MKL-1): inactive | Potency (MKL-2): inactive | Potency (UISO): inactive | Potency (WaGa): inactive | Potency (C33A): inactive

CN1CCN(C(=O)O[C@H]2c3nccnc3C(=O)N2c2ccc(Cl)cn2)CC1
Potency (TAB109): inactive | Potency (TAB113): inactive | Potency (TAB165): inactive | Potency (W2): inactive | outcome (CRL-7250 [1]): inactive | max response (HaCat [4]): -17.1% | outcome (HaCat [4]): inactive | max response (KB-3-1): 4.48% | max response (NIH3T3 [2]): -1.04% and -0.741% | outcome (CRL-7250 [6]): inactive | outcome (HACAT [5]): inactive | outcome (HEK293T): inactive | Potency (MCC-13): inactive | Potency (MCC-26): inactive | Potency (MKL-1): inactive | Potency (MKL-2): inactive | Potency (UISO): inactive | Potency (WaGa): inactive | Potency (C33A): inactive
